Data on 40 molecules can be found in the supplement of paper PMC10042075.

The structures appear in SMILES notation. Where “and” joins values, the source holds several entries; their conditions need not be identical. Equal entries are not always repeated. Structures can show the parent of a compound that is named as a salt.

For the assay, the system named is LASCPC-01. Nature of the assay: cell viability relative to DMSO control (fraction); higher = less growth inhibition (more viable cells). Particulars: 2 µM; 72 h. The procedure: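 High-throughput single-dose screen in the LASCPC-01 NEPC cell line in 384-well plates. Cells were treated with each compound at 2 µM for 72 h, and viability was read by CellTiter-Glo luminescence. Values are normalised to the DMSO control (compound/DMSO) from three replicates; only the 5-HT-related subset of the 7315-compound library is given.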
Take `CN1CCN(C2=Nc3cc(Cl)ccc3Nc3ccccc32)CC1` [Clozapine]: the cell viability came out at 1.24. Under `O=C(O[C@@H]1C[C@@H]2C[C@H]3C[C@H](C1)N2CC3=O)c1c[nH]c2ccccc12` [Dolasetron] stands 1.15; under `CN1CCc2c(c3ccccc3n2Cc2ccccc2)C1` [Mebhydrolin napadisylate], 1.03. Under `CCCCCNC(=N)N/N=C/c1c[nH]c2ccc(OC)cc12` [Tegaserod maleate] stands 0.531; under `CC(C)(C)c1ccc(CN2CCN(C(c3ccccc3)c3ccc(Cl)cc3)CC2)cc1` (stereo not given) [Buclizine HCl], 0.896; under `CC(C)COc1ccc(CNC(=O)N(Cc2ccc(F)cc2)C2CCN(C)CC2)cc1` [Pimavanserin], 0.72. Consider `N[C@@H]1CC[C@@H](c2ccc(Cl)c(Cl)c2)c2ccccc21` [Dasotraline hydrochloride], for which the cell viability was found to be 1.13. `Cc1ccc(C(=O)Oc2ccc(C(CN(C)C)C3(O)CCCCC3)cc2)cc1` (stereo not given) [Ansofaxine hydrochloride] had a cell viability of 0.931.

With `COc1ccc(NC(=O)Nc2ccc(F)cc2F)cc1-c1c(Br)cnn1C` [Nelotanserin], the cell viability turned out to be 1.09.

Turning to `O=C1CC2(CCCC2)CC(=O)N1CCCCN1CCN(c2ncccn2)CC1` [Buspirone HCl], the cell viability turned out to be 1.02. Consider `C=C1C(=O)O[C@H]2[C@H]1CC/C(C)=C/CC[C@@]1(C)O[C@@H]21` [Parthenolide], for which the cell viability is 0.323. For the molecule `CC(C)c1cc(-c2ccc(F)c3ccccc23)nc(N)n1`, the cell viability was 1.05 and 0.845 and 0.897.

For `Cc1cc(NC(=O)Nc2ccc3c(ccn3C)c2)sn1`, the cell viability is 0.944. Under `CCN(CC)CCOC(=O)c1cc(Cl)c(N)cc1OC` [SDZ-205,557 hydrochloride] stands 1.06; under `CC(N)C(=O)OC(C)(C)Cc1ccc(Cl)cc1` (stereo not given) [Alaproclate hydrochloride], 1.13.

In turn, `COc1ccc2cccc(CCNC(C)=O)c2c1` [Agomelatine] had a cell viability of 1.07. Take `CNCC[C@@H](Oc1ccccc1C)c1ccccc1` [Atomoxetine HCl]: the cell viability stood at 1.02. In the case of `CC(C)COc1ccc(CNC(=O)N(Cc2ccc(F)cc2)C2CCN(C)CC2)cc1` [Pimavanserin tartrate], the cell viability stood at 0.514. `O=C(OC1C[C@@H]2CC3C[C@H](C1)N2CC3=O)c1c[nH]c2ccccc12` (stereo not given in full) [Dalasetron Mesylate Hydrate]: the cell viability stood at 0.985. In the case of `C=CCc1ccccc1OCC(O)CNC(C)C` (stereo not given) [Alprenolol] it was 1.03; in that of `Cc1nc2sccn2c(=O)c1CCN1CCC(=C(c2ccc(F)cc2)c2ccc(F)cc2)CC1` [Ritanserin], 0.989. `COCCCN1CCC(NC(=O)c2cc(Cl)c(N)c3c2OCC3)CC1` [Prucalopride Succinat]: the cell viability was determined as 1.1. In turn, `CN1CCC(c2c[nH]c3ccc(NC(=O)c4ccc(F)cc4)cc23)CC1` came in with a cell viability of 0.954.

On to `Cn1cc(C(=O)OCC2CCN(CCNS(C)(=O)=O)CC2)c2ccccc21`, for which the cell viability worked out at 0.959.

Consider `CC(=O)c1ccc2c(c1)N(CCCN1CCC(CCO)CC1)c1ccccc1S2` [Piperacetazine], for which the cell viability turned out to be 0.764. For `CN1[C@@H]2CC[C@H]1C[C@@H](OC(=O)c1c[nH]c3ccccc13)C2` [Tropisetron], the cell viability amounted to 1.01. Molecule `CNCCC(Oc1ccc(C(F)(F)F)cc1)c1ccccc1` (stereo not given) [Fluoxetine HCl] registered a cell viability of 1.02. For the molecule `COc1cccc(CCc2ccccc2OCC(CN(C)C)OC(=O)CCC(=O)O)c1` (stereo not given) [Sarpogrelate hydrochloride], the cell viability worked out at 1.09. Regarding `COc1cc(N)c(Cl)cc1C(=O)OCCN1CCCCC1`, the cell viability worked out at 0.718. `CNCCC(Oc1ccc(C(F)(F)F)cc1)c1ccccc1` (stereo not given) [Fluoxetine hydrochloride] displayed a cell viability of 0.686. `CN(C)C(=O)N[C@H]1CC[C@H](CCN2CCN(c3cccc(Cl)c3Cl)CC2)CC1` [Cariprazine] yielded a cell viability of 0.892. In turn, `O=C1[C@@H]2[C@H]3CC[C@H](C3)[C@@H]2C(=O)N1C[C@@H]1CCCC[C@H]1CN1CCN(c2nsc3ccccc23)CC1` [Lurasidone hydrochloride] yielded a cell viability of 0.876. Under `Cc1ncc(CO)c(CO)c1O` [Metadoxine] stands 1.13; under `O=C1[C@H]2CCCC[C@H]2C(=O)N1CCCCN1CCN(c2nsc3ccccc23)CC1` [Perospirone], 0.997; under `CCC(=O)c1c(O)cc(O)cc1O` [Flopropione], 0.95.

In turn, `CN(C)CC[C@@H](c1ccc(Cl)cc1)c1ccccn1` [Dexchlorpheniramine Maleate] showed a cell viability of 0.891. Molecule `COCCCN1CCC(NC(=O)c2cc(Cl)c(N)c3c2OCC3)CC1` [Prucalopride] yielded a cell viability of 0.922. Consider `O=C1[C@@H]2[C@H]3CC[C@H](C3)[C@@H]2C(=O)N1CCCCN1CCN(c2ncccn2)CC1` [Tandospirone citrate], for which the cell viability amounted to 0.477. The molecule `CN1CCN(c2cc3c(nn2)Oc2ccccc2N3C)CC1` [Azaphen] displayed a cell viability of 0.951. In the case of `CN(C)CCCN1c2ccccc2CCc2ccc(Cl)cc21` [Clomipramine hydrochloride] it was 0.987.
